The entries come from a sample that favours hits as a whole.
LmPK inh = blocks Leishmania mexicana pyruvate kinase activity. Q27686. purified LmPK, Kinase-Glo ATP luminescence, 1 h. Potency, µM (series often up to 57.5 µM), for inactives: at the highest dose activity change, negative = inhibition, actives largely listed as inhibitors. hit rate 0.37% among 290,000. AID 1721; also: potency is read from the fitted curve at half-maximal effect; % is scaled to controls: 0 for no effect and ±100 for the full control effect
Target sequence (Q27686 whole entry, looked up): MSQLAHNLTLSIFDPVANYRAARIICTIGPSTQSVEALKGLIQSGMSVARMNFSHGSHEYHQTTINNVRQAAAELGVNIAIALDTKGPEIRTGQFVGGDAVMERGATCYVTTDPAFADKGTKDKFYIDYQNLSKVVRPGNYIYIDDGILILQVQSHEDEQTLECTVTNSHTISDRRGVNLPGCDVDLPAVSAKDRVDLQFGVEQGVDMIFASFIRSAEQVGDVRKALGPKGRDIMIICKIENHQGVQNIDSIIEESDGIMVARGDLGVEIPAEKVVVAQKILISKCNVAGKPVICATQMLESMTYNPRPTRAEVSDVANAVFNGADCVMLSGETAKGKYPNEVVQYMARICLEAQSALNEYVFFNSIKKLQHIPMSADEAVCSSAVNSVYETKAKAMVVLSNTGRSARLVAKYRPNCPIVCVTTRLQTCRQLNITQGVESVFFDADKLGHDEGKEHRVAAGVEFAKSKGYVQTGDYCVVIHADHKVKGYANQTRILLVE
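qHTS format; LmPK 0.1 nM; substrates PEP 0.5 mM and ADP 0.1 mM. One-hour room-temperature incubation, then coupled luciferase luminescence; 0.5 nM enzyme wells mark activation.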
Giardia FBPA inh = Giardia lamblia aldolase inhibition; A8B2U2; purified Giardia FBPA; Potency, µM (series often up to 59.6 µM), for inactives: at the highest dose activity, negative = inhibition, usual class: inhibitors; hit rate 0.71% among 290,000; AID 2451; also: potency is read from the fitted curve at half-maximal effect; % is scaled to controls: 0 for no effect and ±100 for the full control effect; nearly all actives have a fitted effect of over 55% in size
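40 nM FBPA preincubated 10 min at RT with compound (up to 57.5 uM final), then substrate plus GAPDH/TPI/NAD/arsenate coupling and diaphorase/resazurin added. Fluorescence read after 20 min at RT, 525/598 nm.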
Tb PYK inh = T. brucei pyruvate kinase inhibition; TbPYK enzyme, Kinase-Glo Plus ATP luminescence, 45 min; Potency, µM (highest dose often 76.8 µM), inactives show at the top dose activity, negative = inhibition, actives largely listed as inhibitors; hit rate 0.12% among 410,000; AID 624173; also: potency is read from the fitted curve at half-maximal effect; % is scaled to controls: 0 for no effect and ±100 for the full control effect; nearly all actives have a fitted effect of over 50% in size
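TbPYK + substrate in 50 mM TEA pH 7.2, 100 mM KCl, 10 mM MgCl2, 0.05% BSA, 0.01% Tween-20; cpd pinned; ADP 130 uM final; 45 min RT; Kinase-Glo Plus 10 min; luminescence endpoint.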
CHX counter = counter-screen for Shiga toxin inhibitors: cycloheximide protein synthesis inhibition; hit rate 12% among 300,000; max response, %; cell reporter, cycloheximide protein synthesis inhibition counterscreen; AID 2314; in the data active = max response mostly above about 13%, no sharp cut-off; inactive = mostly below about 14%; also: read at 38.3 µM for the half of the compounds with a filed dose; 0% is about no effect
Shiga toxin inh = blocks Shiga toxin action in Vero cells. Vero cells, Shiga toxin protein synthesis inhibition reporter. inhibition, % at 38.7 µM. hit rate 9.2% among 290,000; in the data active = inhibition mostly above about 28%, no sharp cut-off; inactive = mostly below about 43%; also: 0% is about no effect
Sm TGR block = S. mansoni TGR enzyme inhibition; Q962Y6; purified TGR, DTNB reduction, TNB absorbance 405 nm; Potency, µM (doses to about 114 µM), for inactives: at the highest dose activity change, negative = inhibition, most hits filed as inhibitors; hit rate 3% among 360,000; also: potency is read from the fitted curve at half-maximal effect; % is scaled to controls: 0 for no effect and ±100 for the full control effect; nearly all actives have a fitted effect of over 60% in size
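First, TGR (20 nM dispensed) and NADPH were mixed with compound. Second, a 15 min room-temperature incubation followed. Third, further NADPH and then DTNB were added to start the reaction. Finally, TNB absorbance was monitored kinetically.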
* hit, by the source's call; ? = inconclusive; · = no result given; + = active, no number; ! = not active in a repeat; [ ] = another dose, or the depositor's remark. Unless noted, calls follow the shape of the dose curve; as a rule, active = well fitted curve in the direction sought with a large enough effect; inconclusive = small, poorly fitted or top-dose-only effect, or another doubt; inactive = no such curve, though single readings can be large; an effect the other way counts as inactive or inconclusive.

SMILES	LmPK inh	Giardia FBPA inh	Tb PYK inh	CHX counter	Shiga toxin inh	Sm TGR block
Cc1ccc(-n2ncc(C(=O)NCCN3CCc4ccccc4C3)c2C2CCN(C(=O)OC(C)(C)C)CC2)c(C)c1	·	·	-3%	·	·	0%
COCCNC(=O)c1cnn(-c2cccc(C)c2)c1-n1cccc1	·	·	-5%[15.4 µM]	·	·	-1%
COc1cc(C(=O)N/N=C/c2sccc2C)cc(OC)c1OC	-1%	1%	0%	-2	26	-9%
COC(=O)CC1C(C)(C)C(OC(C)=O)C2[C@H](OC(C)=O)[C@]34O[C@]2(O)[C@]1(C)C3CC[C@]1(C)C4=CC(=O)OC1c1ccoc1 (some centres not stated)	·	-17%	·	·	·	·
Cn1cc(CN2CCN(CC(C)(C)C)C(CCO)C2)c2ccccc21 (configuration not stated)	0%	-2%	4%	-1	-2	-25%
Fc1cc(Br)ccc1NC(=S)Nc1ccccc1	1%	-20%	-4%	50*	65*	28µM*
CN(C)S(=O)(=O)c1cccc(N=C2NN=C(c3ccccc3)CS2)c1	0%	0%	-12%	2	1	-1%
O=C1CC(O)(C(F)(F)F)Oc2c1ccc1ccccc21 (configuration not stated)	4%	0%	0%	19*	79	1%
CCn1c(=N)n(CCOc2ccc(Br)cc2)c2ccccc21	·	·	-17%	·	·	15%
CN1CCN(/N=C/c2nc(-c3ccc(Cl)cc3)n3ccccc23)CC1	4%	?	-5%	32*	39*	?
COc1ccc(CC(=O)Nc2nc3ccccc3[nH]2)cc1	-1%	-4%	-4%	6	-7	9%
C[C@H](CO)N1C[C@H](C)[C@@H](CN(C)C(=O)OCc2ccccc2)OCc2cn(nn2)CCCC1=O	·	·	-4%	·	·	·
COc1ccc(NC(=S)NC(NC(=O)/C=C/c2ccccc2)C(Cl)(Cl)Cl)cc1 (configuration not stated)	5%	2%	4%	-3	-10	2%
C/C(=N\Nc1nc(C(C)(C)C)cs1)c1ccc(O)cc1	-3%	?	-5%	53*	121*	?
COc1ccc(C2/C=C\CN(Cc3ccco3)CC(=O)N2Cc2ccc(F)cc2)cc1 (configuration not stated)	1%	-10%	-3%	-3	27	32µM*
CCOc1ccc(/C=C2\CCC(C3CCCC3)C2=O)cc1OC (configuration not stated)	2%	-4%	3%	8	30	-15%
C=CCN(C(=O)CC(NC(C)=O)c1ccccc1)c1nc(-c2ccc(S(C)(=O)=O)cc2)cs1 (configuration not stated)	1%	-8%	0%	31*	79*	-8%
O=C(NC(=S)NCCc1ccccc1)c1ccccc1F	-8%	·	-4%	41*	94*	40µM*
CN(C)S(=O)(=O)c1cccc(NC(=S)N/N=C/c2ccc(O)c(O)c2O)c1	-15%	16µM*	10µM*	13	23	10µM*
CCn1c(O)c(/C=N/N=C2CCCCC2)c2cc(C3=NNC(=O)CC3)ccc21	-3%	-29%	-9%	-1	-3	40µM*
O=C(COC(=O)c1cc(=O)c2ccccc2o1)Nc1c(F)c(F)c(F)c(F)c1F	·	·	-2%	·	·	0%
CCC(C(=O)Nc1cc(OC)ccc1OC)n1nc(-c2ccccc2)c2c(c1=O)CCCC2 (configuration not stated)	·	·	1%	·	·	2%
COc1ccc(/C=C2\N=C(C)OC2=O)cc1OC	-5%	0%	1%	-4	-8	16µM*
O=[N+]([O-])c1ccc(N2CCOCC2)cc1O	-2%	0%	5%	1	-4	-1%
O=C(CSc1ccccn1)NC1CCCc2c1cnn2-c1ccccc1F (configuration not stated)	·	·	1%	·	·	·
SMILES	LmPK inh	Giardia FBPA inh	Tb PYK inh	CHX counter	Shiga toxin inh	Sm TGR block
CCOc1ccc(CCNC(=O)c2ccc(CS(=O)Cc3ccc(Cl)cc3)o2)cc1 (configuration not stated)	2%	·	10%	5	16	28µM*!
O=C(Cn1nc(C(F)F)cc1C1CC1)N1CCCC1	0%	·	0%	-6	-8	4%
CCc1ccc2oc(-c3ccc(OC)cc3)cc(=Nc3c(C)n(C)n(-c4ccccc4)c3=O)c2c1	3%	-10%	-1%	63*	127*	-15%
Nc1[nH]c(N=NC(=O)c2ccccc2)c2ccccc12	-20%	-10%	-7%	53*	84*	-1%
O=C(COC(=O)c1cccnc1Cl)Nc1ccc2c(c1)OCO2	-14%	-10%	2%	32*	97*	-1%
Cc1c(C(=O)Nc2cccc(Cl)c2)c2ccccn2c1CCc1ccncc1	-2%	-11%	-1%	12	37*	4%
CCNC(=S)Nc1ccc(C)c(S(=O)(=O)Nc2ccccc2OC)c1	0%	-12%	1%	-1	-5	2.8µM*
O=C(NCCc1ccc(Cl)cc1)c1ccc(OCC2CCCO2)cc1 (configuration not stated)	1%	2%	0%	33*	92*	1%
Brc1ccc(-c2nc(-c3cccnc3)no2)o1	-8%	5%	-4%	69*	111*	-22%
CC1=C(C(=O)OC(C)(C)C)C(c2cccc3ccccc23)NC(=O)N1 (configuration not stated)	-8%	-1%	-1%	-3	-3	0%
CCS(=O)(=O)c1ncc(Cl)c(C(=O)Nc2ccc(C)cc2)n1	-2%	10%	0%	-4	-12	6.3µM*
C/C(=N\Nc1nc(C(=O)O)cs1)c1ccccc1	4%	?	-2%	23*	29	0%
CCOC(=O)C1CCN(C(c2cc3ccc(C)cc3[nH]c2=O)c2nnnn2C2CCCCC2)CC1 (configuration not stated)	0%	-14%	2%	-1	-1	10µM*
Cc1ccc(NC(=O)C(C)OC(=O)CCN=C2NS(=O)(=O)c3ccccc32)cc1 (configuration not stated)	·	·	5%	·	·	5%
CC(C)(C)c1ccc(C(=O)CC(Sc2ccc(Cl)cc2)C(=O)O)cc1 (configuration not stated)	1%	20%	?	-1	-6	11µM*
CCc1ccc(N2C(=O)CC(N3CCN(c4ccccn4)CC3)C2=O)cc1 (configuration not stated)	2%	8%	3%	5	-4	22µM*
CCCC(=O)c1ccc(N2CCCCCC2)c(F)c1	-8%	-3%	1%	40*	68*	-13%
O=C(CC(c1cccs1)N1Cc2ccccc2C1=O)Nc1ccc(F)cc1 (configuration not stated)	·	·	3%	·	·	4%
COc1ccc(C)cc1-n1cnc2sc(C)c(C)c2c1=O	·	·	-1%	·	·	·
COC(/C(=N/O)c1ccc(Cl)cc1)c1ccccc1 (configuration not stated)	-1%	-2%	6%	33*	50*	-1%
O=C(OCc1cc(=O)n2c(n1)sc1ccccc12)c1ccc(O)cc1O	-3%	4%	0%	1	18	-5%
COc1ccc(C(=O)Nc2nc3ccccc3n2CCOc2ccc(Cl)cc2)cc1	·	·	3%	·	·	-1%
O=C(CCOc1ccccc1)N(Cc1cccnc1)c1nc2c(Cl)cccc2s1	·	·	-15%[15.4 µM]	·	·	1.1µM*
CC(Nc1nc(-c2cccnc2)nc2ccccc12)c1ccc(F)cc1 (configuration not stated)	-2%	6%	-6%	-2	1	2%
CCCNC(=O)C1(C)CCCN(C(=O)c2cc(C)n(C(C)(C)C)n2)C1 (configuration not stated)	·	·	-2%	·	·	·
